Screening results from PubChem.
An excerpt weighted towards active compounds, which were near 4.8% of everything screened.
hcDAF-12 act = activates DAF-12 receptor from parasite H. contortus. HEK293 hcDAF-12 lit1-tk-luc reporter, luminescence; 0% DMSO, 100% Δ7-dafachronic acid. activation, % at 6.8 µM. actives 1.4% (n = 370,000). AID 652067;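 active = activation above the mean of all tested compounds plus 3 SD, cut at about 5.5% in these data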
ssDAF-12 act = S. stercoralis DAF-12 activation, primary screen | activation, % at 6.8 µM | HEK293 ssDAF-12/GRIP1 lit1-tk-luc reporter, luminescence; % of 3 µM dafachronic acid response | actives 1% (n = 370,000);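 active = activation above the mean over all tested compounds plus 3 SD, cut at about 0.9% in these data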
DAX1 inh-1 = inhibits human nuclear receptor DAX1; P51843; HEK293 Gal4-DAX1 luciferase reporter, luminescence; inhibition, % at 6.75 µM; actives 0.99% (n = 340,000); AID 504766;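 active = inhibition above the mean over all tested compounds plus 3 SD, cut at about 4.2% in these data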;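 also: inhibition shows as a rise in luminescence from relieved DAX1 repression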
Target sequence (P51843 207-470 limits assumed): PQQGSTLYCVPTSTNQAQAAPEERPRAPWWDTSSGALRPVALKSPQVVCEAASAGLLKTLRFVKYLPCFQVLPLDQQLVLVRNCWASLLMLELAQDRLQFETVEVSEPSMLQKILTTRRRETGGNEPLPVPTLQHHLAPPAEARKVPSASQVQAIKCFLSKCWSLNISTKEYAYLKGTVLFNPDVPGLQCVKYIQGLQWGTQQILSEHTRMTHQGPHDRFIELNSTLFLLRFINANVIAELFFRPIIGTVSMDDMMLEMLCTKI
hgDAF12 agonist = hgDAF-12 agonism, primary luciferase screen | HEK293 GAL4-hgDAF12 UAS-luciferase reporter, agonist luminescence; normalized to butyrate control | activation, % at 6.8 µM | actives 1.8% (n = 370,000);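 active = activation above a cutoff set at the mean of all screened compounds plus 3 SD, cut at about 10% in these data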
SMARCA2 act = activators of SMARCA2 function. MG213 cells, MMTV-luciferase reporter, dexamethasone, overnight. activation, % at 9.1 µM. actives 1% (n = 370,000). AID 652017; in the data active = activation above about 7.8%
DAX1 inh-2 = inhibitors of DAX1 repression of SF-1 activated StAR promoter | AID 652010 | actives 1.1% (n = 370,000) | HEK293T StAR-luciferase reporter, SF-1/DAX-1 repression relief | inhibition, % at 6.8 µM;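 active = inhibition above the mean over all tested compounds plus 3 SD, cut at about 3.6% in these data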;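 also: higher inhibition means more luminescence from relief of DAX-1 repression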
SMARCA2 act conf = SMARCA2 activation, confirmation screen; shares compounds with SMARCA2 act; MG213 cells, MMTV-luciferase with dexamethasone, luminescence, overnight; MG213 cells expressing E1A, Rb sequestered; DMSO wells 0%, reference activator 100%; activation, % at 9.1 µM; actives 30% (n = 3,500);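 active = activation above its plate's cutoff, the mean activation of tested wells plus 3 SD, cut at about 7.9% in these data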
VP16 Luc act = activates GAL4-VP16 luciferase, flagging SMARCA2 activator hits | shares compounds with SMARCA2 act | HEK293 GAL4-VP16 pG5luc reporter, luciferase luminescence; scaled: DMSO wells 0%, SAHA wells 100% | activation, % at 9.1 µM | actives 41% (n = 3,500) | AID 686939;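 active = activation above the solvent-only control well mean plus 3 SD, averaged across control plates, cut at about 5.2% in these data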
Of the large screens only hits and unclear results are named; the others gave an inactive call (follow-up assays come after a bar, where shown).

COc1ccc(OC)c(-c2nnc3n2N=C(c2ccc(OC)c(OC)c2)CS3)c1	SMARCA2 act 12 | SMARCA2 act conf 34 | VP16 Luc act 17
C/C(=N\Nc1ccc(Cl)c(C(=O)O)c1)c1ccc(Br)s1	none
CCN1CCc2c(OCC(=O)N3CCC(C)CC3)cccc2C1=O	SMARCA2 act 8.4 | SMARCA2 act conf inactive | VP16 Luc act inactive
COC(=O)[C@]12C[C@H](CC(=O)NCc3cccc(C(F)(F)F)c3)C(=O)N(Cc3ccc4c(c3)OCO4)C1=C[C@H](C(C)C)O[C@@H]2C1CC1	none (no result: DAX1 inh-1)
Cc1cc(NC(=O)c2cc(C)on2)no1	none
COc1ccc(Nc2cc(Nc3ccccc3)ncn2)cc1	hcDAF-12 act 6.0, SMARCA2 act 14 | SMARCA2 act conf inactive | VP16 Luc act 11
N#C/C(C(=O)NCc1ccccc1)=C1/N=C(NC(=O)c2ccco2)c2ccccc21	SMARCA2 act 10.2 | SMARCA2 act conf inactive | VP16 Luc act inactive
COc1ccccc1N1CCN(S(=O)(=O)c2ccc3c(c2)n(C)c(=O)c(=O)n3C)CC1	none (no result: DAX1 inh-1)
COc1cc2c(c(OC)c1)[C@H](/C=C/c1ccccc1)[C@@H]([C@H](O)CO)OC2	none (no result: DAX1 inh-1)
COC(=O)[C@]12C[C@H](CC(=O)NCc3cccs3)C(=O)N(Cc3ccc(Cl)cc3Cl)C1=C[C@H](COCc1ccccc1)O[C@@H]2C	none (no result: DAX1 inh-1)
CCc1ccc(NC(=O)CNC(=O)Cn2ccc3ccccc3c2=O)cc1	SMARCA2 act 9.1 | SMARCA2 act conf inactive | VP16 Luc act inactive
COC(=O)[C@]12C[C@H](CC(=O)NCCc3ccccc3OC)C(=O)N(Cc3ccco3)C1=C[C@H](C(C)(C)C)O[C@@H]2C	none (no result: DAX1 inh-1)
CCN(CC)c1c(C)nc2ccc(C(=O)N3CCN(C(=O)c4ccco4)CC3)cn12	SMARCA2 act 9.4 (no result: DAX1 inh-1) | SMARCA2 act conf inactive | VP16 Luc act inactive
COc1cc(C(=O)c2cocc2C(=O)c2ccc3c(c2)OCO3)cc(OC)c1OC	SMARCA2 act 9.0 | SMARCA2 act conf inactive | VP16 Luc act 6.3
FC(F)(F)c1cc(CNC2CCC23CCCCC3)ccc1Cl (configuration not stated)	none (no result: DAX1 inh-1, SMARCA2 act, DAX1 inh-2)
O=C(/C=C/c1cccc([N+](=O)[O-])c1)c1ccco1	none
CCS(=O)(=O)N1CCc2nc(-c3ccccc3)sc2C1	DAX1 inh-1 4.9, hgDAF12 agonist 12, SMARCA2 act 8.1 | SMARCA2 act conf inactive | VP16 Luc act 11
C=CCCC1CN(Cc2ccc(OC)cc2)S(=O)(=O)c2c(cccc2N2CCCC2)O1 (configuration not stated)	none (no result: DAX1 inh-1)
CC(CN(C)C)CN1c2ccccc2CCc2ccccc21 (configuration not stated)	SMARCA2 act 8.2 | SMARCA2 act conf inactive | VP16 Luc act inactive
Cc1cc(C)c2c(N)c(C(=O)Nc3ccc([N+](=O)[O-])cc3)sc2n1	SMARCA2 act 8.5 | SMARCA2 act conf inactive | VP16 Luc act 10
COc1cccc(/C=N/N=C(\N)c2nonc2N)c1O	hgDAF12 agonist 13, SMARCA2 act 8.6 | SMARCA2 act conf inactive | VP16 Luc act 12
COc1cc(C=Nn2c(-c3cc(-c4ccccc4)n[nH]3)n[nH]c2=S)ccc1OC(C)=O	SMARCA2 act 14 (no result: DAX1 inh-1) | SMARCA2 act conf 10 | VP16 Luc act inactive
Cc1nc(N2CCN(c3ccccn3)CC2)c2c(C)c(C(=O)Nc3ccc(F)cc3F)sc2n1	none
COc1ccc(CCNC(=O)c2cnccn2)cc1	none
COc1ccc(/C=C(/C(=O)c2cccs2)N2C=CC=CC2=C(C#N)C#N)cc1	SMARCA2 act 15 | SMARCA2 act conf inactive | VP16 Luc act 11
O=C(CNc1ccc(Br)cc1)c1ccc(Br)s1	SMARCA2 act 9.3 | SMARCA2 act conf 10 | VP16 Luc act inactive
CCCCCCCC(=O)N[C@H]1CC[C@@]23CCCN2C(=O)CCC[C@H]3[C@H]1CCC	none (no result: DAX1 inh-1, SMARCA2 act, DAX1 inh-2)
O=c1nccc(N/N=C/c2ccccc2)[nH]1	SMARCA2 act 8.2 | SMARCA2 act conf inactive | VP16 Luc act inactive
O=c1c(-c2ccco2)nc2ccccc2n1C(CCc1ccccc1)c1nc2ccccc2[nH]1 (configuration not stated)	SMARCA2 act 11 (no result: DAX1 inh-1) | SMARCA2 act conf inactive | VP16 Luc act inactive
O=C(N/N=C/c1ccc(OC(=O)c2ccccc2)cc1)c1cccc(O)c1	SMARCA2 act 10.0 | SMARCA2 act conf inactive | VP16 Luc act inactive
COC(=O)c1cc(Nc2cc(C)c3c(O)cccc3n2)cc(C(=O)OC)c1	none
Cc1ccc(OCC(=O)NCCO)cc1C	SMARCA2 act 10.2 | SMARCA2 act conf inactive | VP16 Luc act inactive
CSCCC(NC(=O)OCc1ccccc1)C(=O)NC(Cc1c[nH]c2ccccc12)C(=O)O (configuration not stated)	none (no result: DAX1 inh-1)
O=C(NCCN1CCC(Cc2ccccc2)CC1)C1CCCN(S(=O)(=O)c2ccccc2)C1 (configuration not stated)	none (no result: DAX1 inh-1)
Fc1ccccc1CSc1ncnc2c1ncn2C1CCCO1 (configuration not stated)	none
COc1ccc(-c2nnc(SCC(=O)NN=Cc3c(O)ccc4ccccc34)n2-c2ccc(OC)cc2)cc1	none (no result: DAX1 inh-1)
COC(=O)[C@]12C[C@H](CC(=O)NCc3cccs3)C(=O)N(Cc3ccc(Cl)cc3Cl)C1=C[C@H](C(C)(C)C)O[C@@H]2C	none (no result: DAX1 inh-1)
CCOC(=O)C(=NO)C1=CSC2=NNC(C)(C)N12	SMARCA2 act 9.2 | SMARCA2 act conf inactive | VP16 Luc act inactive
Cc1ccccc1C(=O)Nc1ccc(Cl)cn1	none
O=C(CCSCCc1ccccn1)Nc1cc(F)ccc1F	none
Cc1ccc(NC(=O)Cc2nc(COC(=O)c3c(F)cccc3Cl)cs2)cc1	none
Cc1ccccc1CN1CCCCC(NC(=O)Nc2cccc(F)c2)C1=O (configuration not stated)	none (no result: DAX1 inh-1)
O=C(Nc1nnc(C(F)(F)F)s1)c1cccnc1	hcDAF-12 act 5.6, SMARCA2 act 9.0 | SMARCA2 act conf inactive | VP16 Luc act 9.3
CNC(=S)Nc1sc2c(c1C(=O)OC)CCC2	SMARCA2 act 9.1 | SMARCA2 act conf inactive | VP16 Luc act inactive
Cc1ccc(Cc2c(-c3ccc(C)cc3)nc3ccc(Br)cn23)cc1	none
Cc1csc(NC(=O)c2nc3nccc(C)n3n2)n1	SMARCA2 act 8.6 | SMARCA2 act conf inactive | VP16 Luc act inactive
COc1cc(-n2c(C)nc3cc(C(=O)N4CCCCC4)ccc32)cc(OC)c1OC	none (no result: DAX1 inh-1)
C=CCN(CC#CC(=C)C)Cc1ccc(OC)cc1OC	none (no result: DAX1 inh-1)
